Source: PubChem (National Center for Advancing Translational Sciences (NCATS))
DT40 TDP1 no CPT – qHTS for Inhibitors of human tyrosyl-DNA phosphodiesterase 1 (TDP1): qHTS in cells in absence of CPT; 420,000 compounds, 15% hits; AID 686978, 2013; DT40 Tdp1-/- hTDP1 cells, no CPT, ATP luminescence, 48 h; Potency, µM (highest dose often 46.2 µM), for the others: at the top dose activity change, negative = growth inhibition, usual class: inhibitors; further: potency means the concentration at half of the fitted maximal effect; nearly all actives have a fitted effect of over 55% in size
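Cells were dispensed at 400 per well, compounds added by pin tool, plates incubated ≥48 hr at 37 °C, then CellTiter-Glo added for 30 min at room temperature before luminescence reading. Line: DT40 Tdp1-/- complemented with hTDP1; camptothecin omitted.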
Six1-Eya2 blk – Six1/Eya2 interaction inhibition | activity change, % (concentration not given with the values) | AlphaScreen GST-Six1/His-Eya2 binding, biochemical; active compounds read low | 360,000 compounds, 0.56% hits; in the data active means activity change below about -65%; inconclusive means mostly about -30% to -63%
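AlphaScreen with GST-Six1 and His-Eya2 (5X mix: 250 nM and 500 nM), glutathione donor and nickel acceptor beads; buffer 50 mM Tris pH 8.0, 300 mM NaCl, 1 mM TCEP; 1 h at 37 C in the dark.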
IL-1B inflam inh – inhibitors of inflammasome signaling (IL-1 beta secretion) | THP-1 LPS/ATP IL-1B secretion, AlphaLISA, 16 h; active compounds read low | activity change, % at 57.5 µM | 360,000 compounds, 4.7% hits | AID 743279; in the data active means activity change below about -50%; inconclusive means mostly about -30% to -49%
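THP-1 cells pretreated 1 hr with compounds (up to 57.5 uM final), then stimulated with LPS (250 ng/mL final) plus ATP (1.25 mM final); secreted IL-1B measured by AlphaLISA after 16 hr, decreased signal indicating inhibition.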
TDP1 inh – inhibitors of human tyrosyl-DNA phosphodiesterase TDP1; 350,000 compounds, 0.28% hits; Q9NUW8; recombinant TDP1, AlphaScreen DNA substrate cleavage; Potency, µM (doses to about 130 µM), for inactives: at the highest dose activity change, negative = inhibition, hits mostly inhibitors; AID 485290; further: potency means the concentration at half of the fitted maximal effect; nearly all actives have a fitted effect of over 40% in size
Target sequence (Q9NUW8 whole entry, looked up): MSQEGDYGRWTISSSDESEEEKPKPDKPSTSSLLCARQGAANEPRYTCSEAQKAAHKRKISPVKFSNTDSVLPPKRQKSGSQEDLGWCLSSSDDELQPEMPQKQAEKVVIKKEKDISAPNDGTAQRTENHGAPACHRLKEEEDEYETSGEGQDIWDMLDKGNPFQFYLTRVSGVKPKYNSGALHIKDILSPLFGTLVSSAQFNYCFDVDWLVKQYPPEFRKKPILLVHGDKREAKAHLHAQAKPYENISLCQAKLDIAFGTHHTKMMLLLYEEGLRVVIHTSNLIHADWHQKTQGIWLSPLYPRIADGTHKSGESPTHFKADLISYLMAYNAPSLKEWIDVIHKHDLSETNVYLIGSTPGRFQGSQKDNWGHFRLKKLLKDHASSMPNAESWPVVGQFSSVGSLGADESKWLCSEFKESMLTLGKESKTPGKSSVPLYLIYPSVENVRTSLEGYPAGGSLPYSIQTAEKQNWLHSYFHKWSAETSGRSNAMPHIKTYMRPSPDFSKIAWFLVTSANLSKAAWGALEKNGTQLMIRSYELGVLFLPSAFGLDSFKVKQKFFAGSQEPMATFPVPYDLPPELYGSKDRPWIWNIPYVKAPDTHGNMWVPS
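Here, a 5' biotin and 3' phosphotyrosine-FITC DNA oligonucleotide reports Tdp1 activity: intact substrate bridges AlphaScreen beads, while cleavage leaves a 3' phosphate and drops signal. All incubations at room temperature.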
DT40 TDP1 CPT – DT40-hTDP1 cell growth loss with CPT. chicken DT40 Tdp1-/-;hTDP1 cells + 20 nM CPT, ATP luminescence, 48 h. Potency, µM (doses to about 46.2 µM), for the others: top-dose activity change, negative = growth inhibition, hits mostly inhibitors. 420,000 compounds, 12% hits. AID 686979; further: potency means the concentration at half of the fitted maximal effect; nearly all actives have a fitted effect of over 55% in size
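Cell growth measured by CellTiter-Glo luminescence after a minimum 48 h, 37 C compound exposure with 20 nM CPT in Tdp1-knockout DT40 cells stably expressing hTDP1, seeded 400/well; qHTS titration format.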
CtBP-E1A blk – CtBP/E1A binding inhibition; AlphaScreen GST-E1A/His-CtBP binding, 1536-well; active compounds read low; activity change, % (test concentration not listed); 340,000 compounds, 0.49% hits; in the data active means activity change below about -65%; inconclusive means mostly about -30% to -63%
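In 5 uL wells, 23 nL compound meets equimolar GST-E1A and His-CtBP (5X stock 125 nM each) for 2 h, 37 °C. Beads (5X, 50 ug/mL) then 1 h, 37 °C, dark.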
Starred values were filed as active, the others as inactive; i = inactive; ? = inconclusive; . = no result shown; ! = repeats disagree; [ ] = dose if it differs, or a comment. Hits are enriched below; roughly 18% of the tested compounds scored in any of these assays. Unless noted, the call rests on the fitted dose curve; in most records, active means well fitted curve in the direction sought with a large enough effect; inconclusive means small, poorly fitted or top-dose-only effect, or another doubt; inactive means no such curve, though single readings can be large; an effect the other way counts as inactive or inconclusive. On the % scale 0 is the no-effect control and ±100 the full control effect.

SMILES	DT40 TDP1 no CPT	Six1-Eya2 blk	IL-1B inflam inh	TDP1 inh	DT40 TDP1 CPT	CtBP-E1A blk
COC(=O)c1ccc(NC(=S)NCc2ccco2)cc1	-22%	-1	0	2%	-4%	4
CN(C(=O)c1ccc(NC(=O)Cc2ccc([N+](=O)[O-])cc2)cc1)C1CCCC1	?	11	-22	4%	13µM*	3
Cc1nnc(SC(C(=O)Nc2ccc(Cl)c([N+](=O)[O-])c2)c2ccccc2)[nH]c1=O (stereo unspecified)	-19%	-18	-8	2%	10%	-1
CCOc1cc(/C=N/NC(=O)c2cc(C)n(-c3ccc(F)cc3)c2C)ccc1O	21µM*	-21	11	6%	16µM*	.
CC(C)(C)C(=O)N1CCC[C@H]1C(O)(c1ccccc1)c1ccccc1	?	19	0	3%	?	0
Cc1cccnc1C(NC(=O)C1CCN(CCOc2ccc(F)cc2)CC1)c1ccc(F)cc1 (stereo unspecified)	?	-9	?	.	?	-9
Cc1cc(OCC(=O)Nc2ccc(N3CCN(C(=O)c4ccco4)CC3)cc2)cc(C)c1Cl	10µM*	-2	-4	-3%	9.2µM*	7
CCOC(=O)c1ccccc1NC(=O)Cn1c(=O)n(Cc2ccc(C(=O)NCc3ccc4c(c3)OCO4)cc2)c(=O)c2ccccc21	-6%	.	.	4%	-12%	.
O=C(Cn1cnc2ccccc21)Nc1ccc2c(c1)OCCCO2	2.3µM*	20	0	1%	8.2µM*	0
COc1ccc(-c2cc(C)no2)cc1S(=O)(=O)NCCCN1CCN(c2ccccc2)CC1	23µM*	-8	-9	1%	?	.
O=C(C1CCN(S(=O)(=O)c2ccccc2)CC1)N1CCc2ccccc21	-22%	3	i	-2%	-25%	5
CC(c1nnnn1C(C)(C)C)N(Cc1cccnc1)Cc1ccccc1Cl (stereo unspecified)	?	0	?	5%	?	-2
Cc1ccc(C(=O)N2CC=C(c3ccccc3)CC2)o1	?	-8	-21	.	?	-4
OCC1OC(n2nc3ccccc3n2)C(O)C(O)C1O (stereo unspecified)	-13%	0	30	4%	-8%	11
COc1ccc(CCNC(=O)c2cc(S(=O)(=O)N3CCCCC3)ccc2Cl)cc1	16µM*	-6	-2	3%	26µM*	1
Cc1oc(-c2cccc(Cl)c2)nc1CSc1nnc(C)n2c1cc1occc12	1%	.	.	-10%	-3%	.
Cc1cc(C(=O)Nc2ccc(-n3c(C)nc4ccccc4c3=O)cc2)ccc1[N+](=O)[O-]	?	.	.	3%	?	.
Cc1cc(NC(=O)C(C)SCC(=O)OCC(=O)Nc2c(C)cccc2C(C)C)no1 (stereo unspecified)	1%	9	22	1%	0%	-5
COCCCNC(=O)Cn1nc(-c2ccccc2OC)ccc1=O	3%	22	22	6%	2%	0
Cc1ccc(S(=O)(=O)N2CCC(C(=O)NCc3ccccc3CN3CCCC3)CC2)cc1C	?	-2	0	0%	?	0
NC(=O)CC(NC(=O)Cc1ccc(Br)cc1)c1ccc(N2CCc3ccccc3C2)c([N+](=O)[O-])c1 (stereo unspecified)	?	-8	-7	.	?	-10
NC(=O)Cn1cc(/C=N\NS(=O)(=O)c2ccc(F)cc2)c2ccccc21	23µM*	-8	i	-2%	-3%	8
Cc1ccc(-n2ncc3c(NNC(=O)c4ccco4)ncnc32)c(C)c1	-11%	-8	1	4%	0%	-15
COc1cccc(S(=O)(=O)N(C)C[C@@H]2Oc3cc(Br)ccc3S(=O)(=O)N([C@@H](C)CO)C[C@@H]2C)c1	26µM*	-8	-11	.	?	-5
CC12CCC(C(=O)Nc3ccc(SC(F)F)cc3)(CC1=O)C2(C)C (stereo unspecified)	-27%	-6	-81*	3%	?	-20
SMILES	DT40 TDP1 no CPT	Six1-Eya2 blk	IL-1B inflam inh	TDP1 inh	DT40 TDP1 CPT	CtBP-E1A blk
CCOC(=O)CS(=O)(=O)c1nc(-c2ccc(F)cc2)cc(C(F)(F)F)n1	0.82µM*	5	-119*	1%	0.52µM*	11
Cc1cn([C@H]2C[C@H](O)[C@@H](CCC(=O)NCc3ccc(N(C)C)cc3)O2)c(=O)[nH]c1=O	-3%	7	10	.	11%	6
CN(CC(=O)Nc1ccc(F)c(F)c1F)C(=O)c1ccc2c(c1)NC(=O)CS2	?	3	47	1%	?	-8
N#C/C(=C\c1ccc(Sc2nc3ccccc3[nH]2)o1)c1ccccc1	18µM*	-1	-73*	7%	?	3
COc1ccccc1N1CCN(CCN(C(=O)c2ccc(F)cc2)c2ccccn2)CC1	?	-12	11	10%[56.1 µM]	?	-5
COc1cc(/C=C2\C(=O)ON=C2c2ccccc2)cc(OC)c1OC	16µM*	-2	-117*	-1%	?	2
CN(Cc1ccccc1)C(=O)c1cccc(NC(=O)Cc2cccc([N+](=O)[O-])c2)c1	23µM*	-12	?	3%	?	-5
O=C1N[C@H](Cc2ccccc2)COC(=O)[C@H](Cc2ccc(F)cc2)C/C=C\C[C@@H]1CC(=O)N(CCO)Cc1ccccc1	16µM*	-5	?	2%	?	-1
COc1ccc(S(=O)(=O)NCC(c2ccco2)N2CCOCC2)cc1C (stereo unspecified)	-10%	.	.	3%	-15%	.
Cc1onc(-c2ccccc2Cl)c1C(=O)NC(=S)Nc1ccccc1C(N)=O	?	1	28	2%	26µM*	-2
CN(Cc1ccccc1)C(=O)c1nc(-c2ccc(Cl)cc2)n2c1CCCCC2	?	.	.	11%	?	.
COc1ccc(CCNC(=O)CSCC(=O)Nc2cc(S(C)(=O)=O)ccc2Cl)cc1	9.2µM*	-5	2	1%	-4%	0
COc1ccc(CCNc2ncnc3onc(C)c23)c(OC)c1	0.52µM*	.	.	3%	1.2µM*	.
O=C(CC(Sc1ccc(Br)cc1)C(=O)O)c1ccc(F)cc1 (stereo unspecified)	4.6µM*	-12	-92*	.	9.2µM*	.
Cc1ccccc1NC(=O)Cc1nc(COC(=O)/C=C/c2ccc(F)cc2)cs1	?	-22	6	.	-24%	-7
C=CCNc1oc(-c2ccc(OCC)cc2)nc1C#N	?	-4	-3	6%	?	6
COc1cccc(Nc2sc(C(=O)c3ccc(Cl)cc3)c(N)c2C(=O)NCc2ccc(C)cc2)c1	4.6µM*	.	.	5%	2.9µM*	.
CC1CCCCC1NC(=O)CSc1nnc(C(F)(F)F)n1C (stereo unspecified)	10%	2	-15	.	-3%	8
COc1ccccc1-c1cc2nc(NCCOc3ccccc3)ccn2n1	16µM*	-8	-2	.	18µM*	-8
